RPL19A TOR yeast = RPL19A-GFP expression modulators in yeast, primary screen, cell-based, S. cerevisiae, multiplex flow cytometry, MLPCN | 330,000 compounds, 0.3% hits | S. cerevisiae RPL19A-GFP strain, 3 h; active compounds read low | percent response vs DMSO, % at 10 µM;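 active = percent response vs DMSO below 50%; inconclusive = fewer than 70 events counted for the yeast strain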;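 also: median channel GFP fluorescence of the barcoded RPL19A-GFP strain; lower means less RPL19A-GFP as with rapamycin TOR inhibition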
LAP4 TOR yeast = modulators of LAP4-GFP expression in yeast, primary screen, S. cerevisiae, multiplex flow cytometry, MLPCN library | 3 h; median GFP as percent of DMSO wells | GFP response vs DMSO, % at 10 µM | 320,000 compounds, 0.34% hits | AID 2023, 2009;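 active = GFP response vs DMSO above a set limit, about the screen mean plus 3 SD, cut at about 150% in these data; inconclusive = under 70 cell events counted for the yeast strain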
CIT2-GFP yeast = modulators of CIT2-GFP expression in yeast, primary screen, S. cerevisiae, GFP fusion, multiplex flow cytometry, MLPCN library; S. cerevisiae CIT2-GFP strain, 3 h; 100 means same as DMSO wells; GFP response vs DMSO, % at 10 µM; 320,000 compounds, 0.065% hits; AID 2029, 2009;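 active = GFP response relative to DMSO above a set limit, near the screen mean plus 3 SD, cut at about 150% in these data; inconclusive = Fewer than 70 cells measured for a yeast strain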;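 also: ratio of well median GFP fluorescence to mean of DMSO wells on the plate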
AGP1-GFP MLPCN = modulators of AGP1-GFP expression in yeast TOR pathway, primary screen, cell-based, multiplex flow cytometry, S. cerevisiae, MLPCN library; GFP response vs DMSO, % at 10 µM; 320,000 compounds, 0.02% hits; 3 h; GFP as percent of DMSO wells;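 active = GFP response relative to DMSO above a set limit, near screen average plus 3 SD, cut at about 150% in these data; inconclusive = fewer than 70 cells counted for the yeast strain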;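 also: median GFP channel fluorescence of the gated AGP1 strain per well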
MEP2 TOR yeast = modulators of MEP2-GFP levels in yeast, primary screen, S. cerevisiae, multiplex flow cytometry, MLPCN library. S. cerevisiae MEP2-GFP strain, 3 h; 100% = DMSO control level. GFP response vs DMSO, % at 10 µM. 330,000 compounds, 0.51% hits;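 active = GFP response versus DMSO above a set limit, roughly screen mean plus 3 SD, cut at about 180% in these data; inconclusive = fewer than 70 cells counted for a yeast strain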;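 also: median GFP fluorescence of the barcode-gated MEP2-GFP cells per well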
Large screens that a line does not name were inactive; [ ] = dose if it differs, or a comment. In the library only some 0.92% were active in any assay of this set; here they are far more common.

CC(NC(=O)c1cc2cc(F)ccc2[nH]1)c1ccccc1 (stereo unspecified)	none
CN(C)S(=O)(=O)c1cc(NC(=O)CN2CCOCC2)ccc1Cl	LAP4 TOR yeast 202.2, CIT2-GFP yeast 209.7, MEP2 TOR yeast 240.9
CCOc1ccc(N2C(=O)CN=C2Nc2ccccc2Cl)cc1	none
C/C=C/c1ccc(OCC(=O)N(CCOC)c2c(N)n(CCCC)c(=O)[nH]c2=O)c(OC)c1	none
CCC(CC)C(=O)Nc1nnc(CCc2ccccc2)s1	none
O=S(=O)(Nc1c(O)ccc2ccccc12)c1ccccc1	RPL19A TOR yeast 41.6[may fluoresce violet], CIT2-GFP yeast inconclusive, AGP1-GFP MLPCN inconclusive, MEP2 TOR yeast 237.0[may fluoresce violet]
O=[N+]([O-])c1ccc(N2CCN(Cc3ccccc3)CC2)c(S(=O)(=O)N2CCOCC2)c1	CIT2-GFP yeast inconclusive, MEP2 TOR yeast 235.0[may fluoresce violet] (no result: RPL19A TOR yeast)
N#Cc1ccc(-c2nc3ccc(Br)cc3c(=O)n2O)cc1	none
Cc1ccc(C(=O)N/C(=C\c2ccc(-c3ccccc3[N+](=O)[O-])o2)C(=O)NCCCN2CCOCC2)cc1	RPL19A TOR yeast 13.4[may fluoresce violet], CIT2-GFP yeast inconclusive, AGP1-GFP MLPCN inconclusive
CCOc1ccc(NC(=O)C(=O)NCCN2CCN(S(=O)(=O)c3ccccc3)CC2)cc1	none
O=C(O)c1ccc(NS(=O)(=O)c2cc(Cl)sc2Cl)cc1	RPL19A TOR yeast 41.4[may fluoresce violet], CIT2-GFP yeast inconclusive, AGP1-GFP MLPCN inconclusive, MEP2 TOR yeast 709.9[may fluoresce violet]
COc1ccc(/C=N/Nc2nnc(C)n2N)cc1OC	none
CCCNC(=O)C1(O)c2cc(Br)ccc2NC(=O)N1c1ccc(Cl)cc1 (stereo unspecified)	none
O=c1cc(-c2ccc(C(F)(F)F)cc2)oc2ccccc12	RPL19A TOR yeast 44[may fluoresce violet], CIT2-GFP yeast inconclusive, AGP1-GFP MLPCN inconclusive, MEP2 TOR yeast 181[may fluoresce violet]
N#CC1=C(N)NC(SCc2ccc(Br)cc2)=C(C#N)C12CCCCC2	RPL19A TOR yeast 18.5[may fluoresce violet], CIT2-GFP yeast inconclusive, AGP1-GFP MLPCN inconclusive, MEP2 TOR yeast 255.7[may fluoresce violet]
COc1ccccc1NC(=O)c1ccc([N+](=O)[O-])o1	LAP4 TOR yeast 158.8
O=C(NNC1=NCCC1)c1cccc(Br)c1	LAP4 TOR yeast 174
Cc1ccc2[nH]c3c(c2c1)CCNC3=O	MEP2 TOR yeast 176.6
Cc1cc(NS(=O)(=O)c2ccc(NS(=O)(=O)c3cc(C)c(Cl)cc3Cl)cc2)no1	CIT2-GFP yeast 153.8[may fluoresce green]
C=CCn1c(SCC(=O)NCC2CCCO2)nc2c([nH]c3ccccc32)c1=O (stereo unspecified)	none (no result: CIT2-GFP yeast)
Cc1cc(NC(=O)CSc2nnnn2-c2cc(Cl)ccc2C)no1	none
CC(=O)Nc1ccc(NS(=O)(=O)c2cc(Cl)sc2Cl)cc1	none
COCCNc1nc(N)c([N+](=O)[O-])c(NCC2CCCO2)n1 (stereo unspecified)	none
CC/C(=N/NC(=O)CNc1ccc(Cl)cc1C)c1ccccc1	CIT2-GFP yeast inconclusive, MEP2 TOR yeast 480.9[may fluoresce violet]
Cc1cccc(N(CC(=O)NC2CCCC2)C(=O)CCC(=O)Nc2ccccn2)c1	CIT2-GFP yeast inconclusive, AGP1-GFP MLPCN inconclusive, MEP2 TOR yeast 280[may fluoresce violet]
O=C(O)c1nn(-c2ccccc2C(F)(F)F)cc1O	none
COc1ccc(C(=O)Nc2ccc(N3CCCC3)cc2)cc1	none
O=[N+]([O-])c1ccccc1OCCOc1ccccc1[N+](=O)[O-]	LAP4 TOR yeast 167.3, AGP1-GFP MLPCN 155.2, MEP2 TOR yeast 529.8
CCS(=O)(=O)N1CCN(S(=O)(=O)c2ccc3c(c2)OCCO3)CC1	RPL19A TOR yeast 40.4[may fluoresce violet], CIT2-GFP yeast inconclusive, AGP1-GFP MLPCN inconclusive, MEP2 TOR yeast inconclusive
O=c1[nH]c(NCc2ccccc2)nc2c1CCC2	none
COCCCNC(=O)CC(C)c1ccccc1 (stereo unspecified)	none
COCCNC(=O)c1ccc(Cl)c(Cl)c1	LAP4 TOR yeast 214.7, CIT2-GFP yeast 183.0, MEP2 TOR yeast 285.6
COCCNC(=O)C(=O)Nc1cc2c3c(c1)CC(=O)N3CCC2	CIT2-GFP yeast inconclusive, MEP2 TOR yeast 226.3[may fluoresce violet]
